# Compounds without any hit were thinned out: in the full panel of roughly 83,000, 20% have a hit.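 48-hour exposure, single concentration, 96-well plates; percent growth endpoint where 0 means no net growth. Active: below 10.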 A number with no mark means an inactive call. Active and inactive are the calls of the source.
# Tested on: T-47D breast
# Assay: NCI-60 one-dose screen, 48 h (100 = growth as untreated, 0 = no growth, -100 = all killed)
# Details: 10 µM unless noted
row,SMILES,growth
1,Cn1cnc(-c2cc3nccc(Oc4ccc(NC(=S)NC(=O)Cc5ccccc5)cc4F)c3s2)c1,65.8%
2,C#Cc1cccc(Nc2ncnc3cc(OC)c(OCCCCCCC(=O)NO)cc23)c1,-24.4% (active)
3,CCCCn1c(C)nc2ccc(Nc3nc(N4CCN(C)CC4)nc4nc[nH]c34)cc21,80.3%
4,O=C(Cn1ccc2ccccc21)Nc1ccc(-c2nc3ccccc3s2)cc1,90.6%
5,O=C(NOC[C@H](O)CO)c1ccc(F)c(F)c1Nc1ccc(I)cc1F,62.2%
6,Cc1sc2c(c1C)c(=O)nc1c(-c3nc4ccccc4s3)n[nH]n12,85.2%
7,CC1(/C=N/NC(N)=S)NC(=O)NC1=O (stereo not drawn),79.5%
8,COC(=O)CNC(=O)[C@@H](OC)[C@@H]1Cc2cc3cc(OC4CC(OC5CC(O)C(O)C(C)O5)C(O)C(C)O4)c(C)c(O)c3c(O)c2C(=O)[C@H]1OC1CC(OC2CC(OC3CC(C)(O)C(O)C(C)O3)C(O)C(C)O2)C(O)C(C)O1 (stereo partly drawn),11.3%
9,COc1ccc2c(CCC(c3ccccc3)c3ccccc3)c3[n+](cc2c1OC)CCc1cc2c(cc1-3)OCO2,5.67% (active)
10,O=C(NC[C@H](O)CO)c1ccncc1Nc1ccc(I)cc1F,47.7%
11,CC(C)(C)OC(=O)N1CCC(O)[C@@H](O[Si](c2ccccc2)(c2ccccc2)C(C)(C)C)[C@H]1/C=C/c1ccccc1 (stereo partly drawn),21.4%
12,C1=C\COCc2cc(ccc2OCCN2CCCC2)Nc2nccc(n2)-c2cccc(c2)COC/1,-23.5% (active)
13,COc1cccc(Nc2ncnn3ccc(CN4CC[C@@H](N)[C@H](O)C4)c23)c1,-1.78% (active)
14,C=C1C(=O)O[C@H]2[C@H]1CC/C(C=Nc1c(N)cc(C(F)(F)F)cc1C(F)(F)F)=C\CC[C@@]1(C)O[C@@H]21,-27% (active)
15,CO[C@H]1C[C@@H]2CC[C@@H](C)[C@@](O)(O2)C(=O)C(=O)N2CCCC[C@H]2C(=O)O[C@H]([C@H](C)C[C@@H]2CC[C@@H](OC(=O)C(C)(CO)CO)[C@H](OC)C2)CC(=O)[C@H](C)/C=C(\C)[C@@H](O)[C@@H](OC)C(=O)[C@H](C)C[C@H](C)\C=C/C=C/C=C/1C,-6.15% (active)
16,N#Cc1ccc(-n2nnc3ccccc32)cc1C#N,86.3%
17,CCN(CC)CCNc1ccc(N=Nc2cnc3ccccc3c2)c2ccccc12,-38.8% (active)
18,O=c1[nH]c(N2CCOCC2)nc2scc(-c3ccccc3)c12,80.7%
19,CSc1nc2ncncc2[nH]1,93.8%
20,CN1CCC(CNc2ccc3ncc(-c4cccc(OC(F)(F)F)c4)n3n2)CC1,-79.5% (active)
21,Nc1c2c(c(O)c3c1=C(CO)C=N3)=NCCS2,-42.5% (active)
22,COc1cc2nccc(Oc3ccc(NC(=O)Nc4cc(C)on4)c(Cl)c3)c2cc1OC,-1.14% (active)
23,CN1CCN(c2nc(C3=C(c4c[nH]c5ccccc45)C(=O)NC3=O)c3ccccc3n2)CC1,102%
24,COc1cnc2c(c1)C(=O)c1c-2n(CCCn2ccnc2)c(=O)c2cc(Cl)ccc12,-1.88% (active)
25,COc1ccc(-c2nocc2-c2cc(OC)c(OC)c(OC)c2)cc1,39.6%

# Tested on: BT-549 breast
# Assay: as above
# Details: 10 µM unless noted
row,SMILES,growth
1,O=C(Nc1ccc(C(=O)Nc2ccc(C3=NCCCN3)cc2)cc1)Nc1ccc(C2=NCCCN2)cc1,76.1%
2,CC(C)C1CCC(C)C(C2(C#N)C(N)=NC(N)=C2C#N)C1=O (stereo not drawn),98.8%
3,O=C(/C=C/c1ccc2c(c1)OCO2)c1c(O)c2ccccc2oc1=O,95.8%
4,CCNC(=O)C#Cc1ccc2c(C(=Nc3ccc(CN(C)C)cc3)c3ccccc3)c(O)[nH]c2c1,52.8%
5,CNS(=O)(=O)Nc1nccc(Cc2c(C)c3ccc(Oc4ncccn4)cc3oc2=O)c1F,68.6%
6,C[C@@H](NC(=O)c1ncnc(N)c1Cl)c1ncc(C(=O)Nc2cc(C(F)(F)F)c(Cl)cn2)s1,110%
7,COc1ccc(Nc2ncccc2NC(=O)c2cn(Cc3cccc(Oc4ccccc4)c3)nn2)cc1,93.6%
8,COc1ccc(OC)c(NC2=C(SCCc3ccccc3)C(=O)c3ccccc3C2=O)c1,79.5%
9,O=C(O)c1ccc2c(c1)nc(Nc1cccc(Cl)c1)c1ccncc12,-5.65% (active)
10,Cc1nc(Nc2n[nH]c3c2CN(C(=O)N[C@H](CN(C)C)c2ccccc2)C3(C)C)c2sccc2n1,-42.5% (active)
11,NC1(C(=O)N[C@@H](CCO)c2ccc(Cl)cc2)CCN(c2ncnc3[nH]ccc23)CC1,-9.59% (active)
12,COC[C@@H](C)n1c(C2CCOCC2)nc2c1C1C=C(OC)C(c3c(C)noc3C)=CC1N=C2 (stereo partly drawn),62.6%
13,N#CC1(C#N)C(c2cccs2)NC(c2cccs2)C1(C#N)C#N (stereo not drawn),101%
14,Cn1cnc(-c2cc3nccc(Oc4ccc(NC(=S)NC(=O)Cc5ccccc5)cc4F)c3s2)c1,77.3%
15,C#Cc1cccc(Nc2ncnc3cc(OC)c(OCCCCCCC(=O)NO)cc23)c1,-7.81% (active)
16,CCCCn1c(C)nc2ccc(Nc3nc(N4CCN(C)CC4)nc4nc[nH]c34)cc21,97.5%
17,O=C(Cn1ccc2ccccc21)Nc1ccc(-c2nc3ccccc3s2)cc1,105%
18,O=C(NOC[C@H](O)CO)c1ccc(F)c(F)c1Nc1ccc(I)cc1F,80.4%
19,Cc1sc2c(c1C)c(=O)nc1c(-c3nc4ccccc4s3)n[nH]n12,101%

row,SMILES,growth
1,CC1(/C=N/NC(N)=S)NC(=O)NC1=O (stereo not drawn),105%
2,COC(=O)CNC(=O)[C@@H](OC)[C@@H]1Cc2cc3cc(OC4CC(OC5CC(O)C(O)C(C)O5)C(O)C(C)O4)c(C)c(O)c3c(O)c2C(=O)[C@H]1OC1CC(OC2CC(OC3CC(C)(O)C(O)C(C)O3)C(O)C(C)O2)C(O)C(C)O1 (stereo partly drawn),-44.3% (active)
3,COc1ccc2c(CCC(c3ccccc3)c3ccccc3)c3[n+](cc2c1OC)CCc1cc2c(cc1-3)OCO2,-29.1% (active)
4,O=C(NC[C@H](O)CO)c1ccncc1Nc1ccc(I)cc1F,88%
5,CC(C)(C)OC(=O)N1CCC(O)[C@@H](O[Si](c2ccccc2)(c2ccccc2)C(C)(C)C)[C@H]1/C=C/c1ccccc1 (stereo partly drawn),63%
6,C1=C\COCc2cc(ccc2OCCN2CCCC2)Nc2nccc(n2)-c2cccc(c2)COC/1,21.9%
7,COc1cccc(Nc2ncnn3ccc(CN4CC[C@@H](N)[C@H](O)C4)c23)c1,48.3%
8,C=C1C(=O)O[C@H]2[C@H]1CC/C(C=Nc1c(N)cc(C(F)(F)F)cc1C(F)(F)F)=C\CC[C@@]1(C)O[C@@H]21,-31.5% (active)
9,CO[C@H]1C[C@@H]2CC[C@@H](C)[C@@](O)(O2)C(=O)C(=O)N2CCCC[C@H]2C(=O)O[C@H]([C@H](C)C[C@@H]2CC[C@@H](OC(=O)C(C)(CO)CO)[C@H](OC)C2)CC(=O)[C@H](C)/C=C(\C)[C@@H](O)[C@@H](OC)C(=O)[C@H](C)C[C@H](C)\C=C/C=C/C=C/1C,0.892% (active)
10,N#Cc1ccc(-n2nnc3ccccc32)cc1C#N,106%
11,CCN(CC)CCNc1ccc(N=Nc2cnc3ccccc3c2)c2ccccc12,27.5%
12,O=c1[nH]c(N2CCOCC2)nc2scc(-c3ccccc3)c12,92.4%
13,CSc1nc2ncncc2[nH]1,110%
14,CN1CCC(CNc2ccc3ncc(-c4cccc(OC(F)(F)F)c4)n3n2)CC1,-0.185% (active)
15,Nc1c2c(c(O)c3c1=C(CO)C=N3)=NCCS2,-95.9% (active)
16,COc1cc2nccc(Oc3ccc(NC(=O)Nc4cc(C)on4)c(Cl)c3)c2cc1OC,19.6%
17,CN1CCN(c2nc(C3=C(c4c[nH]c5ccccc45)C(=O)NC3=O)c3ccccc3n2)CC1,91%
18,COc1cnc2c(c1)C(=O)c1c-2n(CCCn2ccnc2)c(=O)c2cc(Cl)ccc12,13.2%
19,COc1ccc(-c2nocc2-c2cc(OC)c(OC)c(OC)c2)cc1,48.5%

# Source: PubChem BioAssay (NCI)
